Consider seven compounds from PubChem BioAssay (NCATS).

Assay [1] concerns Zika virus NS2B-NS3 protease (linked construct). The assay is described as follows: Primary screen NINDS Rhodamine qHTS for Zika virus inhibitors (AID 1347160). Note: nearly all actives have a fitted effect of over 55% in size. In outline: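 Rhodamine110-peptide cleavage (1.5 µM substrate) by 25 nM linked NS2B-NS3 enzyme at pH 8.0 (Tris, Tween 20), after 15 min RT preincubation with compounds; 15-min fluorescence change normalized to controls and Hill-fitted.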

Assay [2] addresses Calcium and integrin-binding protein 1 (Homo sapiens) (UniProt Q99828). Briefly: Primary qHTS for Identification of Calcium Integrin Binding Protein 1 (CIB1) Competitor (AID 1508620).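 Note: GST tagged CIB1 binding a fluorescein labelled alphaIIb integrin peptide tracer; top concentration of the series differs between compounds.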 Summed up: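 Fluorescence polarization competition: CIB1-GST (1 uM final) preincubated with compound 15 min at room temperature, then FITC-labeled alphaIIb peptide (100 nM final) added for another 15 min. Polarization read at Ex 480/Em 540.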

Assay [3] is described as follows: Primary qHTS for inhibitors of nuclear receptor binding SET domain protein 2 (NSD2) in an isogenic RCH-ACV NSD2 p.E1099K mutant (9B) (AID 1645876). Note: potency is the fitted concentration of half-maximal effect; nearly all actives have a fitted effect of over 70% in size.
For assay [4], the target named is Glutathione peroxidase 1 (Homo sapiens) (UniProt P07203). The assay is described as follows: Primary qHTS Assay for Inhibitors of Recombinant Selenoprotein Glutathione Peroxidase 1 (GPX1) (AID 1845191). Note: nearly all actives have a fitted effect of over 65% in size. In outline:
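GPX1 10 nM, GR 100 nM, GSH 1 mM, NADPH 0.5 mM, CHP 0.5 mM (final). 30-min cpd preincubation, RT. Ex340/Em450 read t=0, t=15 min.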

The target in assay [5] is Phospholipid hydroperoxide glutathione peroxidase GPX4 (Homo sapiens) (UniProt P36969). The assay is described as follows: Primary qHTS Assay for Inhibitors of Recombinant Selenoprotein Glutathione Peroxidase 4 (GPX4) (AID 1845192). Note: nearly all actives have a fitted effect of over 65% in size. Conditions: outcome: dose series up to 50 µM unless noted. Summed up: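 qHTS, GR-coupled: GPX4 200 nM + cpd 30 min RT → GSH 1 mM, NADPH 0.5 mM, GR 100 nM → CHP 0.5 mM start; fluor 340/450 at t0 and t15 min; no-enzyme wells as control.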

Assay [6] addresses Luciferin 4-monooxygenase (Photinus pyralis) (UniProt P08659). The assay is described as follows: Primary firefly luciferase (FLuc) qHTS assay for identification of artifact compounds. (AID 1845220). Note: nearly all actives have a fitted effect of over 60% in size. Summed up: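 In this counter-screen for luciferase artifacts, test compounds met substrate (10 uM each luciferin and ATP) before 10 nM enzyme started the reaction. Light output was measured 5 min later.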

Assay [7] can be described thus: Primary fluorescence-based thiol-reactive (MSTI) qHTS assay for identification of artifact compounds. (AID 1845221).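 Note: thiol-reactive compounds lower the probe fluorescence signal; nearly all actives have a fitted effect of over 65% in size.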 Summed up: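 qHTS titration of compound; 4 uM MSTI, PBS pH 7.4, 2% DMSO; 1 h RT, dark; fluorescence 525/598 nm; normalized to Acetyl-MSTI and MSTI; 4-parameter Hill fit.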
Assay [8] has as its system Nanoluciferase (engineered Oplophorus gracilirostris luciferase). Briefly: Primary Nanoluciferase (NLuc) qHTS assay for identification of artifact compounds. (AID 1845222).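 Note: NLuc secreted into diluted conditioned medium of S16 cells.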 Summed up:
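Using secreted nanoluciferase in S16 culture medium (0.22 um filtered, 1:55 dilution), compounds were preincubated 15 min at RT. Signal was generated with Nano-Glo reagent (1:100) over 5 min.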

The subject of assay [9] is C33A. The assay is described as follows: Primary qHTS to identify gynecologic anti-cancer compounds using libraries of approved drugs and bioactive compounds (AID 1345084). Note: nearly all actives have a fitted effect of over 55% in size. Note: potency is the fitted concentration of half-maximal effect. The settings on record: Gynecologic cancer cell panel viability, ATPlite luminescence, 48 h; series mostly up to 57.5 µM. In outline: (§1)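 Cells, 1,000 per well, were allowed to settle for 16 h at 37 C before compound addition. Five concentrations were tested for 48 h, and viability was read by ATPlite luminescence after 15 min at room temperature.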

Assay [10] deals with CAOV3. Described as above. The settings on record: Gynecologic cancer cell panel viability, ATPlite luminescence, 48 h; series mostly up to 57.5 µM. Summed up: as §1
The test system of assay [11] is CASKI. The assay is described as above. The settings on record: Gynecologic cancer cell panel viability, ATPlite luminescence, 48 h; series mostly up to 57.5 µM. Summed up:
as §1

The test system of assay [12] is Es-2. The assay is described as above. The settings on record: Gynecologic cancer cell panel viability, ATPlite luminescence, 48 h; series mostly up to 57.5 µM. In outline:
as §1

Assay [13] has as its system HeLa. Described as above. The settings on record: Gynecologic cancer cell panel viability, ATPlite luminescence, 48 h; series mostly up to 57.5 µM. Summed up:
as §1

The test system of assay [14] is Hek293T. The description is as above. The settings on record: Gynecologic cancer cell panel viability, ATPlite luminescence, 48 h, control line for the selectivity index; series mostly up to 57.5 µM. Summed up: as §1
The test system of assay [15] is JEG-3. The description is as above. The settings on record: Gynecologic cancer cell panel viability, ATPlite luminescence, 48 h; series mostly up to 57.5 µM. Summed up: as §1
Assay [16] relates to OV90. Described as above. Conditions: Gynecologic cancer cell panel viability, ATPlite luminescence, 48 h; series mostly up to 57.5 µM. Summed up: as §1
The test system of assay [17] is Tov112D. The description is as above. Conditions: Gynecologic cancer cell panel viability, ATPlite luminescence, 48 h; series mostly up to 57.5 µM. Summed up:
as §1

A short description of assay [18]: Primary qHTS for inhibitors of nuclear receptor binding SET domain protein 2 (NSD2) in an RCH-ACV wild type WT cells (2C) (AID 1645877). Note: potency is the fitted concentration of half-maximal effect; nearly all actives have a fitted effect of over 70% in size.
Assay [19] is described as follows: Primary redox qHTS assay for identification of artifact compounds. (AID 1845223). In outline:
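Redox-cycling detection via DTT (250 uM final) oxidation coupled to Amplex Red (25 uM)/HRP (250 mU/mL) in HBSS. 15 min preincubation plus 30 min after DTT, room temperature. Ex/Em 525/598 nm; 4-parameter Hill fit against DMSO and 10 uM DA3003.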

Assay [20] concerns Tov-21-G. Briefly: Primary qHTS to identify gynecologic anti-cancer compounds using libraries of approved drugs and bioactive compounds (AID 1345084). Note: nearly all actives have a fitted effect of over 55% in size. Note: potency is the fitted concentration of half-maximal effect. The settings on record: Gynecologic cancer cell panel viability, ATPlite luminescence, 48 h; series mostly up to 57.5 µM. In outline:
as §1

Structures are written as SMILES. A number with no mark means an inactive call. Records with an inconclusive call do not appear. The source made the active and inactive calls. Calls come from the whole dose curve; as a rule, active = well fitted curve in the direction sought with a large enough effect; inconclusive = small, poorly fitted or top-dose-only effect, or another doubt; inactive = no such curve, though single readings can be large; an effect the other way counts as inactive or inconclusive.

Chain of Phospholipid hydroperoxide glutathione peroxidase GPX4 (Homo sapiens) (P36969 whole entry, looked up): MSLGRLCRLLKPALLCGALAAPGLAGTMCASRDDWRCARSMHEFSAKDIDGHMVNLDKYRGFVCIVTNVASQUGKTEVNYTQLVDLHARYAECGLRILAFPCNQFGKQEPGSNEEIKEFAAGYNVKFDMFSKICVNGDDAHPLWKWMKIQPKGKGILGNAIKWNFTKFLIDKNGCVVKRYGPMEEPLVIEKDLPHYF
Chain of Calcium and integrin-binding protein 1 (Homo sapiens) (Q99828 whole entry, looked up): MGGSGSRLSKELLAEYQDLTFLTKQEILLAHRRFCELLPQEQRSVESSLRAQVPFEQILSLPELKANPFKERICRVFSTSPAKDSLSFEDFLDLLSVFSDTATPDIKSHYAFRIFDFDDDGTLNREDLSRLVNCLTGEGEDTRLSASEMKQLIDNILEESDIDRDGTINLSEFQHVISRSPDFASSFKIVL
Chain of Glutathione peroxidase 1 (Homo sapiens) (P07203 whole entry, looked up): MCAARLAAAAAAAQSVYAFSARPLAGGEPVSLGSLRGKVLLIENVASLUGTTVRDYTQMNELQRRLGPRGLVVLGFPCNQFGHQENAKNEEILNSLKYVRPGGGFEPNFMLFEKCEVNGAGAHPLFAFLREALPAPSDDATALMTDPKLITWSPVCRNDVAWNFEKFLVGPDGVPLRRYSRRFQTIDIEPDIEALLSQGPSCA

As to `CC(C)n1cnc2c(Nc3cccc(Cl)c3)nc(NCCO)nc21`, the Potency result in assay [1], in assay [4], in assay [5], in assay [6], in [7] and in [8] was “inactive” each time. Further, the Potency result in [9], in [10], in assay [11], in assay [12], in assay [13] and in assay [14] was “inactive” in each case. The Potency entry in assay [15], in [16] and in assay [17] was “inactive” in each case. For the same compound, the outcome in [2] was inactive. In addition, in [3], the Potency was 11.5 µM (active).

Consider `CN(C)CC(=O)Nc1ccc2[nH]c(=O)c3ccccc3c2c1`, for which the Potency entry in [1], in assay [6], in [7], in assay [8], in assay [19] and in assay [9] was “inactive” each time. The Potency result in assay [10], in assay [11], in assay [12], in [13], in [15] and in assay [16] was “inactive” throughout. In assay [17], the Potency result was “inactive”. Besides, in assay [2], the result was inactive. The Potency is 20.5 µM (active) in [3] and 23 µM (active) in assay [18].

With `CNc1nc(-c2ccc3c(N)n[nH]c3c2)cc(N2CC(C(=O)NC3CCCCC3)CCC2C)n1` (configuration not stated), the Potency entry in [1], in [5], in [6], in assay [8], in assay [19] and in assay [9] was “inactive” each time. Moreover, the Potency result in [11], in [12], in assay [13] and in assay [17] was “inactive” each time. The result in [2] was inactive. Besides, the Potency was 0.578 µM (active) in assay [3] and 1.15 µM (active) in [18].

Turning to `CC(C)c1ccc(NC(=O)C(c2ccccc2)N(C)C(=O)Cc2c[nH]c3ccccc23)cc1` (configuration not stated), the result in [2] was inactive. The Potency in assay [3] and in assay [18] was 20.5 µM (active) throughout. For the same compound, the Potency entry in assay [4], in [5], in [7], in assay [8], in [19] and in assay [9] was “inactive” throughout. The Potency entry in assay [11], in assay [12], in assay [13], in assay [14], in assay [15] and in assay [16] was “inactive” each time. Also, the Potency entry in assay [20] and in assay [17] was “inactive” in each case.

Regarding `COc1ccc(-c2c(C)c(C(=O)NN3CCCCC3)nn2-c2ccc(Cl)cc2Cl)cc1`, the Potency result in [1], in assay [6], in [7], in assay [8], in [19] and in [9] was “inactive” each time. Moreover, the Potency entry in [11], in [12], in [13], in [14], in assay [16] and in assay [20] was “inactive” each time. Further, in assay [17], the Potency result was “inactive”.

With `Cc1c(C(=O)NCCCO)cnn1-c1nc(-c2cccc(C(F)(F)F)c2)cs1`, the Potency entry in [1], in [5], in assay [6], in [7], in assay [8] and in assay [9] was “inactive” in each case. For the same compound, the Potency result in assay [10], in assay [12], in assay [13], in assay [14], in assay [15] and in assay [16] was “inactive” throughout. The Potency result in assay [20] and in assay [17] was “inactive” throughout. In addition, the outcome in assay [2] was inactive. Further, the Potency in assay [3] and in [18] was 25.8 µM (active) each time.

With `CCN(CC)c1ccc(C(=C2C=CC(=[N+](CC)CC)C=C2)c2cc(S(=O)(=O)O)ccc2S(=O)(=O)[O-])cc1`, the outcome in [2] was inactive. The Potency result in assay [4] and in [5] was “inactive” in each case. The Potency in [9] was 10 µM (active); in assay [10], 28.2 µM (active); in assay [12] it was 28.2 µM (active); in assay [14] it was 12.6 µM (active); in assay [16] it was 12.6 µM (active); in assay [20] it was 25.1 µM (active).
